The panel holds about 79,000 compounds, 15% with a hit somewhere; the sample as a whole holds those more often. Values without a mark were called inactive. Activity calls are given as the source filed them. No stated cut-off is given here; in the data, active means growth inhibition above about 70%; inactive means the rest.
What was measured:
[1] = NCI Yeast Anticancer Drug Screen. Data for the rad52 strain (AID 147);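 further: 0% = growth of vehicle-treated control cultures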; conditions: S. cerevisiae rad52 mutant growth inhibition, active compounds read high
Method in brief: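 Growth of repair-deficient yeast cells was compared between compound-treated and vehicle-treated cultures to give percent inhibition.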

[2] = NCI Yeast Anticancer Drug Screen. Data for the wt1 strain (AID 149);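 further: 0% = growth of vehicle-treated wt1 cultures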; conditions: S. cerevisiae wt1 strain (SPY 50644) growth inhibition, active compounds read high
Method in brief: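 Readout: yeast growth inhibition, normalised to vehicle controls, in the wt1 strain exposed to test compounds.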

[3] = NCI Yeast Anticancer Drug Screen. Data for the rad50 strain (AID 155);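 further: 0% = growth of vehicle-only cultures of the same strain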; conditions: S. cerevisiae rad50 strain growth inhibition, active compounds read high
Method in brief: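 Compounds were tested on a yeast strain with an engineered DNA damage repair alteration; the reported value is growth inhibition normalised to vehicle treatment.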

[4] = NCI Yeast Anticancer Drug Screen. Data for the mec2-1 strain (AID 157); conditions: S. cerevisiae mec2-1 strain, active compounds read high
Method in brief: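 Compounds were applied to mec2-1 yeast cells. Their growth was then compared with that of vehicle-treated cultures to give growth inhibition.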

[5] = NCI Yeast Anticancer Drug Screen. Data for the rad14 strain (AID 159);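 further: 0% = growth of vehicle-treated control cultures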; conditions: S. cerevisiae rad14 strain growth inhibition, active compounds read high
Method in brief: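 Compound-treated yeast with a defined DNA-repair lesion; growth inhibition normalised to vehicle-treated cultures.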

[6] = NCI Yeast Anticancer Drug Screen. Data for the sgs1 mgt1 strain (AID 161);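 further: 0% = growth of cultures given vehicle only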; conditions: S. cerevisiae sgs1 mgt1 strain, active compounds read high
Method in brief: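 Growth of a repair-deficient yeast mutant was monitored after compound treatment and expressed as inhibition relative to vehicle-treated cultures.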

[7] = NCI Yeast Anticancer Drug Screen. Data for the cln2 rad14 strain (AID 165);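 further: 0% = growth equal to vehicle treated cultures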; conditions: S. cerevisiae cln2 rad14 strain, active compounds read high
Method in brief: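 Strain: cln2 rad14 yeast, altered in cell cycle control and DNA damage repair. Read-out: growth inhibition vs vehicle.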

[8] = NCI Yeast Anticancer Drug Screen. Data for the bub3 strain (AID 167); conditions: S. cerevisiae bub3 mutant strain, active compounds read high
Method in brief: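 Growth of a checkpoint-deficient yeast mutant is measured after compound exposure. Values represent inhibition relative to vehicle.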

[9] = NCI Yeast Anticancer Drug Screen. Data for the wt2 strain (AID 169);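 further: 0% = growth of vehicle-treated yeast cultures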; conditions: S. cerevisiae wt2 strain growth inhibition, active compounds read high
Method in brief: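 Growth of compound-treated yeast is measured and expressed as inhibition relative to vehicle-only controls.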

[10] = NCI Yeast Anticancer Drug Screen. Data for the mlh1 strain (AID 171);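 further: 0% = growth of vehicle-treated control cultures of the same strain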; conditions: S. cerevisiae mlh1 strain growth inhibition, active compounds read high
Method in brief: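 Test agents were incubated with yeast bearing a defined DNA damage repair or cell cycle control alteration; values are growth inhibition normalised to vehicle-treated cultures.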

[11] = NCI Yeast Anticancer Drug Screen. Data for the sgs1 strain (AID 173);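 further: 0% = growth of vehicle-only control cultures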; conditions: S. cerevisiae sgs1 mutant, active compounds read high
Method in brief: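 Strain with an altered DNA repair or cell cycle pathway exposed to compound. Growth then measured. Value = inhibition versus vehicle control.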

[12] = NCI Yeast Anticancer Drug Screen. Data for the mlh1 rad18 strain (AID 175); conditions: S. cerevisiae mlh1 rad18 strain growth inhibition, active compounds read high
Method in brief: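 A repair-deficient yeast strain is exposed to test compound, and growth is scored relative to vehicle-treated controls.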

[13] = NCI Yeast Anticancer Drug Screen. Data for the rad18 strain (AID 177); conditions: S. cerevisiae rad18 mutant growth inhibition, active compounds read high
Method in brief: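 DNA-repair-defective yeast; compound treatment; growth inhibition scored against vehicle.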

[14] = NCI Yeast Anticancer Drug Screen. Data for the mgt1 strain (AID 153); conditions: S. cerevisiae mgt1 mutant growth inhibition, active compounds read high
Method in brief: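 Compounds were applied to mgt1 mutant yeast, and growth was then compared against vehicle-treated control cultures to give percent inhibition.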

[15] = NCI Yeast Anticancer Drug Screen. Data for the CLN2oe strain (AID 163);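 further: 0% = growth of vehicle-only control cultures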; conditions: S. cerevisiae CLN2oe strain, active compounds read high
Method in brief: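 Cells of an engineered yeast line with disturbed cell-cycle regulation are treated with compound. Inhibition of growth is then calculated relative to the vehicle-treated reference.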

[16] = at 5.0 µM (retest, dose inferred, filed as 0.5)
[17] = at 50.0 µM (retest, dose inferred, filed as 5.0)

## O=C1OC2C(O)COC2(OCc2c[nH]c3ccccc23)C1O (stereo not drawn) (tested in a mixture with another compound)
[1]; at 1.2 µM
  growth inhibition: -2%
[1]; at 3.7 µM
  growth inhibition: -1%
[1]; at 11.0 µM
  growth inhibition: 1%
[1]; at 33.0 µM
  growth inhibition: 24%
[1]; at 100.0 µM
  growth inhibition: 84% (active)
[2]; at 1.2 µM
  growth inhibition: -1%
[2]; at 3.7 µM
  growth inhibition: -1%
[2]; at 11.0 µM
  growth inhibition: 0%
[2]; at 33.0 µM
  growth inhibition: 12%
[2]; at 100.0 µM
  growth inhibition: 88% (active)
[3]; at 1.2 µM
  growth inhibition: 2%
[3]; at 3.7 µM
  growth inhibition: 5%
[3]; [16]
  growth inhibition: 1%
[3]; at 11.0 µM
  growth inhibition: 19%
[3]; at 33.0 µM
  growth inhibition: 26%
[3]; [17]
  growth inhibition: 15%
[3]; at 50.0 µM
  growth inhibition: 66.4%
[3]; at 100.0 µM
  growth inhibition: 95% (active)
[4]; at 1.2 µM
  growth inhibition: 0%
[4]; at 3.7 µM
  growth inhibition: 1%
[4]; [16]
  growth inhibition: -3%
[4]; at 11.0 µM
  growth inhibition: 1%
[4]; at 33.0 µM
  growth inhibition: 12%
[4]; [17]
  growth inhibition: 22%
[4]; at 50.0 µM
  growth inhibition: 49.1%
[4]; at 100.0 µM
  growth inhibition: 91% (active)
[5]; at 1.2 µM
  growth inhibition: -2%
[5]; at 3.7 µM
  growth inhibition: 2%
[5]; at 11.0 µM
  growth inhibition: 4%
[5]; at 33.0 µM
  growth inhibition: 30%
[5]; at 100.0 µM
  growth inhibition: 95% (active)
[6]; [16]
  growth inhibition: -3%
[6]; [17]
  growth inhibition: 48%
[6]; at 50.0 µM
  growth inhibition: 66.5%
[7]; [16]
  growth inhibition: -2%
[7]; [17]
  growth inhibition: 36%
[7]; at 50.0 µM
  growth inhibition: 42.4%
[8]; at 1.2 µM
  growth inhibition: 0%
[8]; at 3.7 µM
  growth inhibition: 3%
[8]; [16]
  growth inhibition: -1%
[8]; at 11.0 µM
  growth inhibition: 3%
[8]; at 33.0 µM
  growth inhibition: 22%
[8]; [17]
  growth inhibition: 46%
[8]; at 50.0 µM
  growth inhibition: 6.5%
[8]; at 100.0 µM
  growth inhibition: 92% (active)
[9]; at 1.2 µM
  growth inhibition: -2%
[9]; at 3.7 µM
  growth inhibition: 7%
[9]; at 11.0 µM
  growth inhibition: 0%
[9]; at 33.0 µM
  growth inhibition: 5%
[9]; at 100.0 µM
  growth inhibition: 75% (active)
[10]; at 1.2 µM
  growth inhibition: -1%
[10]; at 3.7 µM
  growth inhibition: -2%
[10]; at 11.0 µM
  growth inhibition: -2%
[10]; at 33.0 µM
  growth inhibition: 11%
[10]; at 100.0 µM
  growth inhibition: 87% (active)
[11]; at 1.2 µM
  growth inhibition: -1%
[11]; at 3.7 µM
  growth inhibition: 0%
[11]; at 11.0 µM
  growth inhibition: 3%
[11]; at 33.0 µM
  growth inhibition: 43%
[11]; at 100.0 µM
  growth inhibition: 92% (active)
[12]; [16]
  growth inhibition: -3%
[12]; [17]
  growth inhibition: 26%
[12]; at 50.0 µM
  growth inhibition: 88.9% (active)
[13]; at 1.2 µM
  growth inhibition: 0%
[13]; at 3.7 µM
  growth inhibition: 2%
[13]; at 11.0 µM
  growth inhibition: 9%
[13]; at 33.0 µM
  growth inhibition: 68%
[13]; at 100.0 µM
  growth inhibition: 96% (active)

## CO[C@@]12[C@H](COC(N)=O)C3=C(C(=O)C(C)=C(N)C3=O)N1C[C@@H]1N[C@@H]12
[1]; at 1.2 µM
  growth inhibition: 7%
[1]; at 3.7 µM
  growth inhibition: 19%
[1]; at 11.0 µM
  growth inhibition: 55%
[1]; at 33.0 µM
  growth inhibition: 83% (active)
[1]; at 100.0 µM
  growth inhibition: 92% (active)
[2]; at 1.2 µM
  growth inhibition: 1%
[2]; at 3.7 µM
  growth inhibition: 2%
[2]; at 11.0 µM
  growth inhibition: 9%
[2]; at 33.0 µM
  growth inhibition: 30%
[2]; at 100.0 µM
  growth inhibition: 62%
[14]; at 1.2 µM
  growth inhibition: -2%
[14]; at 3.7 µM
  growth inhibition: 2%
[14]; at 11.0 µM
  growth inhibition: 11%
[14]; at 33.0 µM
  growth inhibition: 33%
[14]; at 100.0 µM
  growth inhibition: 79% (active)
[3]; at 1.2 µM
  growth inhibition: 1%
[3]; at 3.7 µM
  growth inhibition: 14%
[3]; [16]
  growth inhibition: 23%
[3]; at 11.0 µM
  growth inhibition: 38%
[3]; at 33.0 µM
  growth inhibition: 76% (active)
[3]; [17]
  growth inhibition: 72% (active)
[3]; at 50.0 µM
  growth inhibition: 65.3%
[3]; at 100.0 µM
  growth inhibition: 91% (active)
[4]; at 1.2 µM
  growth inhibition: 1%
[4]; at 3.7 µM
  growth inhibition: 13%
[4]; [16]
  growth inhibition: 25%
[4]; at 11.0 µM
  growth inhibition: 29%
[4]; at 33.0 µM
  growth inhibition: 74% (active)
[4]; [17]
  growth inhibition: 80% (active)
[4]; at 50.0 µM
  growth inhibition: 63.9%
[4]; at 100.0 µM
  growth inhibition: 91% (active)
[5]; at 1.2 µM
  growth inhibition: 6%
[5]; at 3.7 µM
  growth inhibition: 17%
[5]; at 11.0 µM
  growth inhibition: 39%
[5]; at 33.0 µM
  growth inhibition: 76% (active)
[5]; at 100.0 µM
  growth inhibition: 89% (active)
[6]; [16]
  growth inhibition: 22%
[6]; [17]
  growth inhibition: 68%
[6]; at 50.0 µM
  growth inhibition: 50.8%
[15]; at 1.2 µM
  growth inhibition: -3%
[15]; at 3.7 µM
  growth inhibition: 0%
[15]; at 11.0 µM
  growth inhibition: 7%
[15]; at 33.0 µM
  growth inhibition: 38%
[15]; at 100.0 µM
  growth inhibition: 85% (active)
[7]; [16]
  growth inhibition: 7%
[7]; [17]
  growth inhibition: 57%
[7]; at 50.0 µM
  growth inhibition: 48.8%
[8]; at 1.2 µM
  growth inhibition: 1%
[8]; at 3.7 µM
  growth inhibition: 3%
[8]; [16]
  growth inhibition: 29%
[8]; at 11.0 µM
  growth inhibition: 7%
[8]; at 33.0 µM
  growth inhibition: 26%
[8]; [17]
  growth inhibition: 49%
[8]; at 50.0 µM
  growth inhibition: 25.4%
[8]; at 100.0 µM
  growth inhibition: 67%
[9]; at 1.2 µM
  growth inhibition: -1%
[9]; at 3.7 µM
  growth inhibition: 4%
[9]; at 11.0 µM
  growth inhibition: 15%
[9]; at 33.0 µM
  growth inhibition: 51%
[9]; at 100.0 µM
  growth inhibition: 86% (active)
[10]; at 1.2 µM
  growth inhibition: 1%
[10]; at 3.7 µM
  growth inhibition: 7%
[10]; at 11.0 µM
  growth inhibition: 21%
[10]; at 33.0 µM
  growth inhibition: 55%
[10]; at 100.0 µM
  growth inhibition: 84% (active)
[11]; at 1.2 µM
  growth inhibition: 3%
[11]; at 3.7 µM
  growth inhibition: 11%
[11]; at 11.0 µM
  growth inhibition: 36%
[11]; at 33.0 µM
  growth inhibition: 71% (active)
[11]; at 100.0 µM
  growth inhibition: 90% (active)
[13]; at 1.2 µM
  growth inhibition: 20%
[13]; at 3.7 µM
  growth inhibition: 60%
[13]; at 11.0 µM
  growth inhibition: 84% (active)
[13]; at 33.0 µM
  growth inhibition: 93% (active)
[13]; at 100.0 µM
  growth inhibition: 94% (active)

Source: PubChem BioAssay (NCI)
